Results published in PubChem BioAssay (NCATS).
Results filed as inconclusive are left out. A call without a number means that no potency is given here. A number with no mark means an inactive call. Calls of active or inactive are those of the source. Unless noted, the call rests on the fitted dose curve; in most records, active means well fitted curve in the direction sought with a large enough effect in the repeat runs; inconclusive means weak or mixed curves; inactive means no such curve, though single readings can be large; an effect the other way counts as inactive or inconclusive. Where a SMILES comes first, the peptide text is derived from it. Peptide text beside a SMILES is read from it. The star is where a group is joined. AFC = O=c1cc(C(F)(F)F)c2ccc(N*)cc2o1

Key:
[1] = molecular target: Calcium and integrin-binding protein 1 (Homo sapiens) (UniProt Q99828); test: Primary qHTS for Identification of Calcium Integrin Binding Protein 1 (CIB1) Competitor (AID 1508620; active means well fitted curve in the direction sought with a large enough effect; an effect the other way counts as inactive or inconclusive;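 further: GST tagged CIB1 binding a fluorescein labelled alphaIIb integrin peptide tracer; top concentration of the series differs between compounds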)
Calcium and integrin-binding protein 1 (Homo sapiens), sequence (Q99828 whole entry, looked up): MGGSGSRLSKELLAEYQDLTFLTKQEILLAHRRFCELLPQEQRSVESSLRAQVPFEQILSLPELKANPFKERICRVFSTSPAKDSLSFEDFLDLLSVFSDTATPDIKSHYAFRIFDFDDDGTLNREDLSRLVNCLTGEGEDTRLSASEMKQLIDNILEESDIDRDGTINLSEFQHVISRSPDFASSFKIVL
In short: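 Fluorescence polarization competition: GST-tagged CIB1 (1 uM final) preincubated with compound 15 min at room temperature, then FITC-labelled alphaIIb peptide (100 nM final) added. After 15 min at room temperature, polarization read at Ex 480/Em 540.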

[2] = molecular target: Cytochrome P450 2C9 (Homo sapiens) (UniProt P11712); test: Cytochrome P450 family 2 subfamily C member 9 (CYP2C9) small molecule antagonists: luciferase biochemical (cell-free) qHTS assay (AID 1645842); further: nearly all actives have a fitted effect of over 55% in size; further: potency means the concentration at half of the fitted maximal effect; on activity change, negative = inhibition: series mostly up to about 57 µM
Cytochrome P450 2C9 (Homo sapiens), sequence (P11712 whole entry, looked up): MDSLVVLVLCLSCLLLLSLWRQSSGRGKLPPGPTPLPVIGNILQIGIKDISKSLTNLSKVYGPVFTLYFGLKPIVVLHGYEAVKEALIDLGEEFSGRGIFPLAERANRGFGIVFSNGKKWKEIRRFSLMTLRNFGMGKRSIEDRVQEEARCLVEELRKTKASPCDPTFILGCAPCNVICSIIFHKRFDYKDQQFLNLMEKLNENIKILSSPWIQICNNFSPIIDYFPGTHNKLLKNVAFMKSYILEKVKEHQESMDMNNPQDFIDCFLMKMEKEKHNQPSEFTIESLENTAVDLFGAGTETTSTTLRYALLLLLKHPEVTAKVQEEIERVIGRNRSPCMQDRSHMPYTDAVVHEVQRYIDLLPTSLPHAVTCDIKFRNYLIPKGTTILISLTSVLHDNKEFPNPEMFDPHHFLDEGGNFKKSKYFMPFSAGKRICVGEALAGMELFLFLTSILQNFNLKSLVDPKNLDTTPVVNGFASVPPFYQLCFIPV
In short: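 Luminescence, after 20 min with luciferin detection reagent, reflected CYP2C9 turnover during a 1 h NADPH-driven reaction at 37C. Enzyme-substrate mix contained 0.4% bovine serum albumin and was preincubated with compound 10 min at room temperature.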

[3] = molecular target: Cytochrome P450 2D6 (Homo sapiens) (UniProt P10635); test: Cytochrome P450 family 2 subfamily D member 6 (CYP2D6) small molecule antagonists: luciferase biochemical (cell-free) qHTS assay (AID 1645840); further: nearly all actives have a fitted effect of over 55% in size; further: potency means the concentration at half of the fitted maximal effect; on activity change, negative = inhibition: series mostly up to about 57 µM
Cytochrome P450 2D6 (Homo sapiens), sequence (P10635 whole entry, looked up): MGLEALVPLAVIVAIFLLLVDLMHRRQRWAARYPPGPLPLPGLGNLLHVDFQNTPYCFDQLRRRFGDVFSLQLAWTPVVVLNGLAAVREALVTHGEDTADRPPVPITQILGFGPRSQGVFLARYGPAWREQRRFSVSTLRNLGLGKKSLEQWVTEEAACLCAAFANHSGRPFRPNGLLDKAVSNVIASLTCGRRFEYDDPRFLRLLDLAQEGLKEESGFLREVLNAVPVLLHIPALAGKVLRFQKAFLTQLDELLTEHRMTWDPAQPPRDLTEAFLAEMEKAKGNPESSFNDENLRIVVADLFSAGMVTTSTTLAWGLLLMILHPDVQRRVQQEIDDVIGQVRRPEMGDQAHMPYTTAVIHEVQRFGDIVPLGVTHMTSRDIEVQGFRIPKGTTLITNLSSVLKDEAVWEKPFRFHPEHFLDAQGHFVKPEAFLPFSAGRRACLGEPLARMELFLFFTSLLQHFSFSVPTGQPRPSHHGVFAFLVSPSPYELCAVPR
In short: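 P450-Glo luminescent screen: recombinant CYP2D6 enzyme–proluciferin substrate mix preincubated with compound 10 min at room temperature, then NADPH regeneration added for 1 h at room temperature. Detection reagent added for 20 min; luciferin light read as relative luminescence units.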

[4] = molecular target: Cytochrome P450 3A4 (Homo sapiens) (UniProt P08684); test: Cytochrome P450 family 3 subfamily A member 4 (CYP3A4) small molecule antagonists: luciferase qHTS assay (AID 1645841); further: nearly all actives have a fitted effect of over 45% in size
Cytochrome P450 3A4 (Homo sapiens), sequence (P08684 whole entry, looked up): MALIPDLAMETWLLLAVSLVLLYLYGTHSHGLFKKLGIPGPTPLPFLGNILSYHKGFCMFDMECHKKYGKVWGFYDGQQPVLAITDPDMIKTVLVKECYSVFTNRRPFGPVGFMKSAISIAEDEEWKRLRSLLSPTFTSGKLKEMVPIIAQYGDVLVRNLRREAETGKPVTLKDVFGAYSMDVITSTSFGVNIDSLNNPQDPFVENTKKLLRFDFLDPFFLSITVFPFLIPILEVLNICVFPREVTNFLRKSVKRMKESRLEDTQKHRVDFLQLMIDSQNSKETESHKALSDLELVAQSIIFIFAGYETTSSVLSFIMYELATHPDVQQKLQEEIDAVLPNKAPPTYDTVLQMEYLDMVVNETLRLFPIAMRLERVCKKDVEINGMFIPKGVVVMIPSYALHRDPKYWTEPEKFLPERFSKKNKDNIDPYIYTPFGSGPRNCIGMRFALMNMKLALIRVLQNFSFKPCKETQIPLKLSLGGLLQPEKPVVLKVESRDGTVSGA
In short: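 P450-Glo CYP3A4 enzyme with proluciferin substrate preincubated 10 min with compound at room temperature, then NADPH regeneration 1 h. Luciferin detection reagent added for 20 min; luminescence recorded. Ketoconazole positive control.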

[5] = Primary qHTS for small molecule stabilizers of the endoplasmic reticulum resident proteome: Secreted ER Calcium Modulated Protein (SERCaMP) assay (AID 1508630; active means well fitted curve in the direction sought with a large enough effect; an effect the other way counts as inactive or inconclusive)
In short: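 GLuc-SERCaMP-expressing SH-SY5Y cells, pretreated 16 h with compound, are challenged with thapsigargin to empty ER calcium stores; after 4 h, coelenterazine is added directly to the medium and luminescence is imaged.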

[6] = molecular target: N-terminal Xaa-Pro-Lys N-methyltransferase 1 (Homo sapiens) (UniProt Q9BV86); test: Confirmatory qHTS for Inhibitors of N-terminal methyltransferase 1 (NTMT1): MTaseGlo Assay (AID 1645874; active means well fitted curve in the direction sought with a large enough effect; an effect the other way counts as inactive or inconclusive;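 further: luminescence from SAH made as NTMT1 methylates SPKRIA peptide using SAM; series mostly up to about 100 µM; nearly all actives have a fitted effect of over 65% in size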)
N-terminal Xaa-Pro-Lys N-methyltransferase 1 (Homo sapiens), sequence (Q9BV86 whole entry, looked up): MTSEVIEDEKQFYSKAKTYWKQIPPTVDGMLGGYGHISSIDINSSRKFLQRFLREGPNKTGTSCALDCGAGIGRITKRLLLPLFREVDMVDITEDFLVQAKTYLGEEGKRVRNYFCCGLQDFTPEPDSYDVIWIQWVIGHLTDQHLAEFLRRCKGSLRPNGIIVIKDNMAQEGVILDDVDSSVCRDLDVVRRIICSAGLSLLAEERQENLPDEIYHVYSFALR
In short: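 Preincubation of NTMT1 (125 nM) plus SAM (100 uM) with test compounds lasted 15 min; methylation of 1 uM SPKRIA then proceeded 30 min in the dark at room temperature. Luciferase signal reported SAH produced.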

CC(C)C(=O)c1cn(CC(=O)COc2ccc(Oc3ccccc3)cc2)c2ccc(C(=O)O)cc12
Potency [1]: inactive | Potency [2]: inactive

O=S(=O)(Nc1ccc(C(O)(C(F)(F)F)C(F)(F)F)cc1)c1cccs1
Potency [1]: inactive | Potency [2]: 1.9 µM (active)

CC(C)(C)c1cc(CN2CCN(CC(O)c3ccc(Cl)cc3)CC2)cc(C(C)(C)C)c1O (stereo not given)
Potency [1]: inactive | Potency [2]: 8.49 µM (active)

CC1(C)C(=O)C(C)(C)c2cc(C(=O)Nc3ccc(C(=O)O)cc3)ccc21
Potency [1]: inactive | Potency [3]: inactive | Potency [2]: inactive

CNC(=O)Nc1ccc(OC)c(NC(=O)NC(=O)c2cc(F)c(F)cc2Cl)c1
Potency [1]: inactive | Potency [3]: inactive | Potency [2]: inactive

Cc1nn(C)c2c1C(c1ccc(C(F)(F)F)cc1)C(C#N)=C(N)O2 (stereo not given)
Potency [1]: inactive | Potency [2]: 21.3 µM (active)

Cn1c(=O)cc(N2CCCC(N)C2)n(Cc2ccccc2C#N)c1=O (stereo not given)
Potency [1]: inactive | Potency [2]: inactive

CCn1nnnc1NCc1ccc(C(C)C)cc1
Potency [1]: inactive | Potency [3]: inactive | Potency [2]: 7.56 µM (active)

C#Cc1cnc2[nH]c(=O)n(C(CC)CC)c2n1
Potency [1]: inactive | Potency [4]: inactive | Potency [2]: 8.49 µM (active)

COc1ccccc1[C@@H]1C2=C(CC(C)(C)CC2=O)Nc2n[nH]c(C(F)(F)F)c21
Potency [1]: inactive | Potency [2]: 8.49 µM (active)

O=C(O)C[C@@H](NC(=O)c1cc(-c2ccc(-c3ccncc3)cc2)cs1)c1ccccc1
Potency [1]: inactive | Potency [2]: 26.8 µM (active)

CNC(=O)c1ccc2cc([C@@]3(O)CCn4cncc43)ccc2c1
Potency [3]: 12 µM (active)

OCC(S)CS (stereo not given)
Potency [3]: 16.9 µM (active) | Potency [2]: 2.68 µM (active)

CCCCCCCC(=O)O
Potency [3]: inactive | Potency [2]: inactive

CCOC(=O)c1ccc(N(C)c2csc(-c3ccccc3)n2)cc1
Potency [2]: 0.674 µM (active)

CC1(C)CCC(C)(C)c2cc([C@@H](O)C(=O)Nc3ccc(C(=O)O)cc3F)ccc21
Potency [3]: inactive | Potency [2]: 13.5 µM (active)

CCCCC(C)(O)C/C=C/[C@H]1[C@H](O)CC(=O)[C@@H]1CCCCCCC(=O)OC (stereo not given in full)
Potency [3]: 10.7 µM (active) | Potency [2]: 2.68 µM (active)

O=C(Nc1ccc(Br)cc1)c1cc(Br)c(Br)s1
Potency [3]: 9.52 µM (active) | Potency [2]: 21.3 µM (active)

CO[C@@H](Cc1ccc(OCCc2nc(-c3ccccc3)oc2C)c2ccsc12)C(=O)O
Potency [3]: inactive | Potency [2]: 26.8 µM (active)

O=C(O)c1cc(=O)c2c3nc4ccccc4oc-3cc(=O)c2[nH]1
Potency [3]: 1.9 µM (active) | Potency [2]: 26.8 µM (active)

CC1=C(/C=C/C(C)=C/C=C/C(C)=C/CO)C(C)(C)CCC1
outcome [5]: inactive

Cc1cccc(-c2[nH]c(CNc3ccccc3F)nc2-c2ccc3ncnn3c2)n1
Potency [2]: 21.3 µM (active)

C[C@@H]1[C@H](O)[C@@H](C)/C=C/C=C\C=C\C=C\C=C\C=C\C=C\[C@H](O[C@@H]2O[C@H](C)[C@@H](O)[C@H](N)[C@@H]2O)C[C@@H]2O[C@](O)(C[C@@H](O)C[C@@H](O)[C@H](O)CC[C@@H](O)C[C@@H](O)CC(=O)O[C@H]1C)C[C@H](O)[C@H]2C(=O)O (stereo in doubt)
Potency [3]: inactive | Potency [2]: inactive

CC(C)N=c1cc2n(-c3ccc(Cl)cc3)c3ccccc3nc-2cc1Nc1ccc(Cl)cc1
outcome [5]: inactive | Potency [3]: 1.34 µM (active)

Cc1c(C)c2c(c(C)c1O)CC[C@@](C)(CCC[C@H](C)CCC[C@H](C)CCCC(C)C)O2
Potency [3]: inactive | Potency [2]: inactive

COC(=O)C1=C(C#N)NC(C)=C(C(=O)OC(C)C)C1c1cccc([N+](=O)[O-])c1 (stereo not given)
Potency [2]: 1.07 µM (active)

NC(=O)c1ncn(C2OC(CO)C(O)C2O)n1 (stereo not given)
Potency [3]: inactive

CCOC(=O)C1=CC2(CC)CCCN3CCc4c(n1c1ccccc41)C32 (stereo not given)
outcome [5]: inactive

Nc1c(N=Nc2ccc(-c3ccc(N=Nc4cc(S(=O)(=O)O)c5ccccc5c4N)cc3)cc2)cc(S(=O)(=O)O)c2ccccc12
Potency [3]: 7.56 µM (active)

CC(=O)N[C@@H](CC(C)C)C(=O)N[C@@H](CCC(=O)O)C(=O)N[C@@H](CCC(=O)O)C(=O)N[C@@H](CC(=O)O)C(=O)Nc1ccc2c(C(F)(F)F)cc(=O)oc2c1 (Ac-LEED-{AFC})
Potency [1]: inactive | Potency [6]: inactive

CC(=O)OCC(=O)[C@@]12OC3(CCCC3)O[C@@H]1C[C@H]1[C@@H]3CCC4=CC(=O)C=C[C@]4(C)[C@@]3(F)[C@@H](O)C[C@@]12C
Potency [2]: 13.5 µM (active)

Cc1cc(/C=C/c2ccc3cc(N(C)C)ccc3[n+]2C)c(C)n1-c1ccccc1
outcome [5]: inactive

O=S(=O)(NC1CCNCC1)c1cc(S(=O)(=O)c2ccccc2)ccc1C(F)(F)F
Potency [3]: inactive | Potency [2]: inactive

CCCCC(CC)COC(=O)CC(C(=O)OCC(CC)CCCC)S(=O)(=O)O (stereo not given)
Potency [2]: inactive

O=S(=O)(O)c1ccc2c(N=Nc3ccc(S(=O)(=O)O)c4ccccc34)c(O)c(S(=O)(=O)O)cc2c1
Potency [2]: 12 µM (active)

CC(=O)N[C@@H](CC(=O)O)C(=O)N[C@@H](CCC(=O)O)C(=O)O (Ac-Asp-Glu-OH)
outcome [5]: inactive

CCN(CC)Cc1cc(Nc2ccnc3cc(Cl)ccc23)ccc1O
Potency [2]: inactive

Clc1cc(Cl)c(OCC#CI)cc1Cl
Potency [3]: 0.674 µM (active) | Potency [2]: 6.01 µM (active)

CCCCC/C=C\C/C=C\CCCCCCCC(=O)O
activity change, negative = inhibition [5]: -23.8% [at 3.88 µM]

COc1cccc(-c2ccc([C@@H](Oc3cc(-c4ccc(C[C@H](N)C(=O)O)cc4)nc(N)n3)C(F)(F)F)cc2)c1
Potency [3]: inactive | Potency [2]: 6.74 µM (active)

O=C(O)CC/C=C\CC[C@H]1[C@@H](N2CCCCC2)[C@@H](O)C[C@@H]1OCc1ccc(-c2ccccc2)cc1
outcome [5]: inactive

Nc1nc(N)c2nc(CNc3ccc(C(=O)N[C@@H](CCC(=O)O)C(=O)O)cc3)cnc2n1
Potency [3]: inactive | Potency [4]: inactive | Potency [2]: inactive

COC(=O)CCC(=O)CN
Potency [3]: inactive | Potency [2]: inactive
